# Screening results deposited in PubChem by National Center for Advancing Translational Sciences (NCATS).
# Hits are enriched below; roughly 9.2% of the tested compounds scored in any of these assays.
# Rab9 prom act: activators of Rab9 promoter. Huh7 Rab9 promoter-luciferase reporter, luminescence, 24 h. Potency, µM (highest dose often 9.22 µM), for the others: top-dose activation, negative = inhibition, hits mostly activators. 2.8% of 320,000 active. AID 485297; further: % of control where 0% means no effect; nearly all actives have a fitted effect of over 60% in size
#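 Using Huh7 cells stably transfected with Rab9 promoter–luciferase, compounds were incubated 24 h at 37 °C, 5% CO2; luciferase luminescence was read 10 min after reagent addition.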
# ELG1 DNA repair: blocks ELG1-dependent DNA repair in HEK293T cells; AID 504467; Potency, µM (top dose mostly 46.1 µM), for the others: at the top dose activity change, negative = inhibition, actives largely listed as inhibitors; 2.3% of 330,000 active; HEK293T ELG1-luciferase reporter, luminescence, 16 h; DNA damage induced by 5-fluorouridine; further: on the % scale 0 is the no-effect control and ±100 the full control effect; nearly all actives have a fitted effect of over 55% in size
#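 In this reporter screen, reduction of luminescence relative to DMSO vehicle indicated activity. Compounds and 5-fluorouridine were added together to 2,000 cells per well, incubated for 16 hr at 37 °C, then developed with ONE-Glo.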
# NPC1 prom act: activates the NPC1 promoter; Potency, µM (top dose mostly 9.22 µM), for the others: top-dose activation, hits mostly activators; 2.4% of 320,000 active; Huh7 NPC1 promoter luciferase reporter, 24 h; further: % of control where 0% means no effect; nearly all actives have a fitted effect of over 60% in size
#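 NPC1 promoter–luciferase Huh7 cells; 24 h compound; luminescence.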
# FLuc counter: firefly luciferase modulation, counter-screen for miR-21 project. purified FLuc, Km substrates, luminescence inhibition. 6.9% of 360,000 active. AID 588342. P08659. Potency, µM (doses to about 57.5 µM), for inactives: at the top dose activity change, negative = inhibition, hits mostly inhibitors;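 further: plate controls were vehicle for no effect and reference inhibitor for full effect; nearly all actives have a fitted effect of over 55% in size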
# Target sequence (P08659 whole entry, looked up): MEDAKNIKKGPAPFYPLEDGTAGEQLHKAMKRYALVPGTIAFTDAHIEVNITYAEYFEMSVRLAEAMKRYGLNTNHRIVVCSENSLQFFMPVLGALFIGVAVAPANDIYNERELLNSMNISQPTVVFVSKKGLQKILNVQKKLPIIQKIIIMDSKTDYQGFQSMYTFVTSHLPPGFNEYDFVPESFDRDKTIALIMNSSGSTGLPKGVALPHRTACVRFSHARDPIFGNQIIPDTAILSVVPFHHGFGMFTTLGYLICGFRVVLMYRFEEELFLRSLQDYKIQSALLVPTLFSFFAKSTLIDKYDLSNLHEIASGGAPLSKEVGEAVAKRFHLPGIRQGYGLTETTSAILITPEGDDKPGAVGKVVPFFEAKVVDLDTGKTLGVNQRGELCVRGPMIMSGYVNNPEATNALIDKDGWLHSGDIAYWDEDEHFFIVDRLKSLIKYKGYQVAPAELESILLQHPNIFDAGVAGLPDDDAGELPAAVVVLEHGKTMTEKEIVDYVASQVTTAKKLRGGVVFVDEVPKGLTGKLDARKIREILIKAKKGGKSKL
#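 Purified P. pyralis luciferase, 10 nM final, with Km-level 10 uM D-luciferin and 10 uM ATP in 50 mM Tris acetate pH 7.5, 10 mM Mg acetate, 0.01% Tween-20, 0.05% BSA; 6-point qHTS titration about 60 µM downward; luminescence read.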
# ELG1 genotox: genotoxicity induction in ELG1-luciferase HEK293T cells | HEK293T ELG1-luciferase reporter, luminescence, 16 h | Potency, µM (top dose mostly 46 µM), for inactives: at the top dose activity change, positive = activation, actives largely listed as activators | 1.3% of 330,000 active | AID 504466; further: % of control where 0% means no effect; nearly all actives have a fitted effect of over 60% in size
#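 Screening used a luciferase reporter fused to human ELG1 in HEK293T cells. Luminescence was read on a CCD plate imager after 16 hr exposure and 30 min ONE-Glo incubation.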
# SMN2 splice up: increases expression of the SMN2 splice variant | Potency, µM (highest dose often 46.1 µM), for inactives: at the top dose activity change, positive = activation, usual class: activators | 2.8% of 210,000 active | HEK293 SMN2-luciferase splicing reporter, luminescence, 30-36 h; further: % of control where 0% means no effect; nearly all actives have a fitted effect of over 55% in size
#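 HEK293 cells carry an SMN2 minigene-luciferase reporter in which exon 7 inclusion puts luciferase in frame. Cells were seeded at 2000 cells/well, attached for 10-12 hours, then exposed to compounds for 30-36 hours at 37C before ONE-Glo luminescence.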
# The depositor's hits bear a star; ? = inconclusive; nt = no result given; [ ] = dose if it differs, or a comment. The call rests on the fitted dose curve; in most records, active means well fitted curve in the direction sought with a large enough effect; inconclusive means small, poorly fitted or top-dose-only effect, or another doubt; inactive means no such curve, though single readings can be large; an effect the other way counts as inactive or inconclusive. Potency means the concentration at half of the fitted maximal effect.
SMILES,Rab9 prom act,ELG1 DNA repair,NPC1 prom act,FLuc counter,ELG1 genotox,SMN2 splice up
Cc1ccc(NC(=O)C(=O)NCCCN2CCOCC2)cc1C,nt,nt,nt,7%,nt,-12%
O=S(=O)(c1ccccc1)c1nc(-c2ccc(Cl)cc2Cl)oc1N1CCCCCC1,nt,nt,nt,-1%,nt,-1%
Cc1ccc(C)c(OCC(=O)Nc2ccc(N3CCOCC3)cc2N2CCOCC2)c1,-1%,?,-3%,?,-8%,nt
COCCNC(=S)NNC(=O)c1cc(-c2cccnc2)nc2ccccc12,0%,13%,-2%,8.5µM*,1%,nt
Cc1ccc(NC(=O)c2nnn(CC(=O)Nc3ccc4c(c3)OCO4)c2N)cc1C,2%,?,-1%,5.4µM*,2%,nt
O=C(CSc1nc2ccc(Nc3nc(N4CCOCC4)nc(N4CCOCC4)n3)cc2s1)Nc1ccccc1F,-15%,2.6µM*,-7%,0%,-1%,nt
Cc1ccc(S(=O)(=O)N2CCN(C(=O)COC(=O)Cc3ccc(Cl)cc3)CC2)c(C)c1,2%,7%,-1%,5%,-1%,nt
COCCCNC(=S)NNC(=O)c1cc(-c2cccnc2)nc2ccccc12,-3%,-4%,0%,11µM*,4%,nt
CSc1cccc(NC(=O)COC(=O)C2CCN(S(=O)(=O)c3ccccc3)CC2)c1,-4%,7%,1%,-2%,1%,nt
O=C(Nc1ccc2nc(-c3cccs3)c(-c3cccs3)nc2c1)N1CCOCC1,-3%,5.2µM*,-4%,4%,-10%,-52%
c1ccc2c(c1)CCc1c-2nc2ccccc2c1N1CCOCC1,-13%,0%,-3%,-10%,-7%,nt
CCCc1ccc(-c2cc(C(=O)N3CCN(c4ccccn4)CC3)c3ccccc3n2)cc1,?,?,?,0.11µM*,?,nt
O=C(c1ccccc1-c1nc2ccccc2[nH]1)N1CCCCC1,1%,-1%,0%,3%,-1%,8%
CCCn1c(C)nc2c(NCCCN(CC)CC)nc(C)nc21,nt,nt,nt,nt,nt,-3%
Cc1cc(N2CCN(C(=O)c3ccco3)CC2)n2nc(-c3cccc(Cl)c3)cc2n1,-9%,13µM*,-2%,5%,-53%,-31%
O=C(c1cnc(-c2ccccc2)s1)c1ccc(Cl)cc1Cl,8%,6%,-2%,?,-1%,0%
CCOC(=O)N1CCN(S(=O)(=O)c2ccc(C(=O)Nc3nc4ccccc4s3)cc2)CC1,-6%,-15%,0%,0%,-1%,-16%
COC(=O)c1cc(OC)c(OC)cc1NC(=O)c1ccccc1C,-7%,-1%,-8%,0%,0%,11%
Cc1ccc(NS(=O)(=O)c2cc3c4c(cccc4c2)C(=O)NC3=O)cc1C,-1%,16µM*,3%,-2%,-9%,nt
O=C(O)c1ccc(N/N=C/c2ccc3nccnc3c2)cc1,-38%,?,-32%,0.38µM*,?,nt
Cc1cc(C)n(-c2nc(-c3ccccc3)cs2)n1,?,?,26%,9.5µM*,18µM*,23%
CN(CC1CCCO1)S(=O)(=O)c1ccc(C(=O)N2CCN(c3ccccc3)CC2)cc1 (stereo not drawn),-9%,23µM*,-1%,1%,-8%,-31%
CCOC(=O)c1c(NC(=O)COc2ccc(OC)cc2)sc(C(=O)N(CC)CC)c1C,nt,nt,nt,-12%,nt,-41%
O=C(CN1C(=O)c2ccccc2S1(=O)=O)c1ccc(F)cc1,?,-1%,?,13µM*,-6%,nt
Cc1ccc(-n2cc(CNCCCN3CCCC3=O)c(-c3ccc(F)cc3)n2)cc1,-14%,-2%,0%,?,-2%,nt
COc1ccc(N2CC(NC(=O)C3CCCCC3)CC2=O)cc1OC (stereo not drawn),nt,nt,nt,-3%,nt,nt
COc1ccc(C(=O)Nc2ccccc2-c2nc3ccccc3s2)cc1OC,nt,nt,nt,-5%,nt,-10%
COc1ccccc1C(=O)NCCNc1nc2cc(C)cc(C)c2cc1C#N,2%,9.2µM*,-8%,-14%,-11%,nt
